Laboratory results published in ChEMBL document CHEMBL4513216, “Probing the Open Global Health Chemical Diversity Library for Multistage-Active Starting Points for Next-Generation Antimalarials” (ACS Infect Dis, 2020).
Hit rate of the full screen: of about 65,000 compounds, about 2,100 (3.2%) showed an effect of 50% or more. The median lay at about -52%. What follows is part of a selection rich in strong results, with near analogues and random picks from the rest.

Tested on: Plasmodium falciparum
Assay: Screen against P. falciparum Asexual Blood Stage (ABS), at 5uM
Format: functional, Dd2
Conditions: tested at 5 uM

Compound	INHIBITION
O=C(CSCCN1CCOCC1)N1CCc2ccccc2C1	-92.5%
Cc1cc(N2CCCC2)nc(CNS(=O)(=O)Cc2ccccc2)n1	-63.1%
CC1CCCN(C(=O)c2ccc(N(C)Cc3cnn(C)c3)nc2)C1 (stereo not drawn)	-222%
Cc1ccc(CN2CCOCC3(C2)CN(c2ccc(C)s2)C(=O)CO3)o1 (stereo not drawn)	-71.8%
Cc1nc(NCC2CC2)nc2c1COCC21CCN(S(=O)(=O)C2CC2)C1 (stereo not drawn)	12.5%
CCn1nc(C)c2c1cnn2CCNS(=O)(=O)c1cccs1	-54.4%
CC(C)Oc1cccc(CN2CCC(c3n[nH]c4ncccc34)CC2)c1	-51.3%
Clc1cccc(C[C@@H]2NCCC[C@@H]2Nc2ccccc2)c1	88.7%
CN(C)C(=O)CC1CC2(CCN(Cc3ccco3)CC2)c2ccccc21 (stereo not drawn)	24.7%
N#Cc1ccc(NC2CCN(Cc3ccccn3)CC2)c(F)c1	-118%
COc1ccc(-c2cc(N)ccn2)c(OC)c1OC	-9.16%
COc1cccc(CN2C[C@@H]3COC[C@]3(COc3cccnc3)C2)c1	16.9%
COc1ccccc1CN1C[C@@H]2COC[C@]2(COc2cccnc2)C1	52.9%
COc1cc2c(cc1CN1CCCCC1CN1CCOCC1)CCC2 (stereo not drawn)	65.9%
Cc1noc(Cl)c1CCC(=O)N1CCN(c2ncccn2)CC1	-34.8%
CCn1cc(S(=O)(=O)N2CCCCCC2c2cc(C)on2)cn1 (stereo not drawn)	16.1%
CC(C(=O)N1CCc2sccc2C1)N1CCC(N2CCCC2)CC1 (stereo not drawn)	53%
Cc1cnn(CCC(=O)N2CCC3(CCC(=O)N(CC4CC4)C3)CC2)c1	-49%
c1ncn(CC2CCCN(Cc3cn4ccsc4n3)C2)n1 (stereo not drawn)	-48.4%
COc1ccccc1NCc1cscn1	-46.4%
Cn1ccnc1CN1CCC2(CC1)CN(c1ccccn1)CCO2	-254%
Cc1noc([C@@H]2C[C@H]3OCC[C@H]3N(Cc3sccc3C)C2)n1	-15.2%
COCCOCC(=O)N1C[C@@H]2CC[C@H](Oc3ccccc3Cl)[C@@H]2C1	-103%
CO[C@H]1CN(C(=O)c2ccc3oc(C)cc3c2)C[C@@]12CCCO2	-39.5%
CN(CCCc1cc(-c2ccc(F)cc2)n(C)n1)CC(=O)NC(N)=O	-152%
CCCn1cc(NC(=O)c2cccnc2O)ccc1=O	-8.23%

Compound	INHIBITION
CCn1ncc2c(C(F)(F)F)cc(-c3ccn(C)n3)nc21	-88%
CN(C)CCN(Cc1ccc(Cl)cc1)C(=O)c1ccn(C)c(=O)c1	-73.6%
Cc1nc(-c2c(C)noc2C)cc(C2CCN(CC(=O)N(C)C)CC2)n1	-74%
CN(C)CC(=O)N1C[C@@H]2CC[C@H](Oc3ccccc3Cl)[C@@H]2C1	63.7%
OC1(CN2CCCC2)COCCN(c2cc(C(F)(F)F)ccn2)C1 (stereo not drawn)	-53.6%
O=C(c1cc(-n2cccn2)ccc1Cl)N1CCC(N2CCCC2=O)CC1	-100%
Cc1noc(CN(C)CC2CCN(CCO)CC2)n1	-64%
Cc1noc(C)c1CN1CCc2ncnc(-c3ccncc3)c2CC1	-104%
O=C(COc1ccc(F)cc1)N1CCO[C@H]2[C@@H](OCC3CC3)CC[C@@H]21	-24%
c1ccc(-c2ncc(CN3CCCCC3CCn3cccn3)cn2)nc1 (stereo not drawn)	51%
Cc1ccc(=O)n(CC2(O)CCN(Cc3c(F)cccc3F)CC2)n1	-42.4%
CC1CCN(CCCNS(=O)(=O)c2cc(F)cc(F)c2)CC1	63.3%
CC(CNC(=O)c1ccc(=O)[nH]n1)N1CCc2ccccc21 (stereo not drawn)	-120%
CN1CCN(C[C@H]2CC[C@@H](Cc3ccc4c(c3)OCO4)O2)CC1	-28.1%
Cc1ccc(CN(CCCN(C)C)Cc2cnc(C)n2C)o1	-17.8%
CCC1=N[C@@]2(CC[C@@H]3CN(Cc4ccc(F)cc4)C[C@@H]32)C(=O)N1C	40.2%
COc1ccccc1C1(CNc2snc(Cl)c2C#N)CCOCC1	27%
CN(Cc1ccccc1)C(=O)[C@@H]1Cc2[nH]cnc2CN1C	42.2%
CCCNC(=O)c1cc(-c2cnc(N3CCCC3)nc2)cn1C	-151%
Cc1nc(C)c(C(=O)N2Cc3ccccc3OCC2CN(C)C)o1 (stereo not drawn)	-21.9%
Cc1nc(O)cc(C2CCN(Cc3cccc(F)c3F)C2)n1 (stereo not drawn)	-81.4%
Cc1cc(C(=O)N2CCCCC2C)ccc1NC(=O)N1CCOCC1 (stereo not drawn)	-137%
CCOC(=O)N1CCc2ccccc2C12CCNCC2	54.6%
Cc1cc(N2CCCC(N(C)C)C2)n2nccc2n1 (stereo not drawn)	-65.1%
CN(CC1CCCCO1)c1nc(-c2cccnc2)nc2c1CCNC2 (stereo not drawn)	-14.1%
c1cnnc(N2CCCC(NCc3nnc(-c4ccco4)o3)C2)c1 (stereo not drawn)	-31.5%

Compound	INHIBITION
CCOc1ccc(Cl)cc1C(C(=O)O)N1CCCC1 (stereo not drawn)	2.39%
CCCc1nc2c(c(C)c(C)n2Cc2ccncc2)c(N)c1CC	60.3%
CNc1cc2c(nn1)CCN(C(=O)c1cc(C)n(C3CC3)c1C)C2	-66.6%
Cc1ccc2c(c1)C(NCc1nnc3n1CCCCC3)CCCO2 (stereo not drawn)	-74.6%
O=C(O)c1ccccc1CN1CCC2(Cc3ccccc3CNC2=O)C1 (stereo not drawn)	-111%
CSC(C)(C)CNC(=O)NC1CCN(CC=C(C)C)CC1	-10.7%
CC(CN1CCOCC1)n1cncc1-c1cnn(Cc2ccccc2)c1 (stereo not drawn)	-46.1%
COc1ccc(Oc2cncc(C3CCCN3C(C)=O)n2)cc1 (stereo not drawn)	-40.9%
N[C@@H]1CC[C@@H](Nc2nccc(CCC(F)(F)F)n2)C1	-4.32%
COc1ccc(CN2C[C@H]3CC[C@@H](C2)N(Cc2snnc2C)C3)cc1	-6.34%
O=C(NCc1ccccn1)[C@@]12CCO[C@@H]1CCN(Cc1ccccn1)C2	-75.4%
COc1cc(OC)cc(C(=O)NCC(c2cccn2C)N2CCCC2)c1 (stereo not drawn)	55.5%
Cc1nc(C)c(C(C)NCc2c(C)nn(CC(C)C)c2N(C)C)s1 (stereo not drawn)	-40.1%
O=C(c1ccc2[nH]ccc2c1)N1Cc2nc(CN3CCCCC3)oc2C1	-72.8%
CC(C)NC(=O)C1(CC2CC(c3ccc(F)cc3)=NO2)CCNCC1 (stereo not drawn)	-90.4%
CC(C)Oc1ccc(C(=O)N2CCCCC2Cn2cccn2)cn1 (stereo not drawn)	64.8%
CCN(CC)C1CCN(C(=O)c2cc(-n3cccn3)ccc2Cl)CC1	65.1%
O=C(Nc1cnn(Cc2ccc(F)cc2Cl)c1)C1CC1	-0.313%
Cc1ccc(C)n1C(C)C(=O)N1CCCN(Cc2cscn2)CC1 (stereo not drawn)	-16.5%
Cc1cccc(NC(=O)c2[nH]nc(C(C)C)c2Br)n1	57.6%
Nc1cc(-c2cc(O)cc(C(=O)O)c2)c2cc[nH]c2n1	-9.72%
Cc1cc(Oc2ccccc2C)nc(C2CCCN2)n1 (stereo not drawn)	25.4%
COCc1nn(CC2CC2)c2c1CN(Cc1cccs1)CC2	50%
CCOC(=O)CCN(Cc1cccnc1)C(=O)c1cc(Cl)c[nH]1	-43.4%
Cc1ccc(-c2cn[nH]c2C2CCCN(c3ncccn3)C2)cc1 (stereo not drawn)	-1.86%
Cc1nn(C)c(Cl)c1C1CCCN1CC(=O)NCc1ccco1 (stereo not drawn)	-24.5%

Compound	INHIBITION
Cn1nccc1CCNC(=O)[C@H]1CNC[C@H](C(=O)N2CCCC2)C1	-22.7%
CSCC(CCO)NC(=O)Nc1cc(F)ccc1C (stereo not drawn)	-130%
CC1CCCN(Cc2csc(-c3ncccn3)n2)CC1 (stereo not drawn)	-29.2%
COc1ccc(Cn2nnnc2SCC2CCCN(C)C2)cc1 (stereo not drawn)	59.9%
Cc1nnc(N2CC[C@H]3C[C@H](C(=O)N4CCOCC4)O[C@H]3C2)s1	-42.1%
COC(=O)[C@H]1C[C@@H](O)CCN1S(=O)(=O)c1cc(C)c(Cl)cc1C	-190%
CCC(Nc1nc(C)nc2onc(C)c12)c1nc(C)c(C)s1 (stereo not drawn)	-38.1%
Cc1cc(C)c(CNC(=O)NCC2CCCO2)c(=O)[nH]1 (stereo not drawn)	-64.8%
Cc1nc2ccn(C(C)C)c(=O)c2cc1C(=O)O	-39.7%
CCc1nc(C2CCCN2Cc2nc(C(C)(C)C)no2)no1 (stereo not drawn)	-105%
CC(=O)N(C)c1nc(CN2CCCCC2Cn2cncn2)cs1 (stereo not drawn)	-125%
N[C@@H]1c2ccccc2C2(CCN(c3cc(C(F)(F)F)ccn3)CC2)[C@H]1O	-15.6%
Cc1cc(CNC(=O)NC(C)(CO)C2CC2)c(C)s1 (stereo not drawn)	-55.5%
Cc1[nH]c2ccccc2c1-c1ccnc(N[C@@H](C)CO)n1	-21.2%
Cc1cccc(CN2C(=O)CC[C@@H]3[C@H]2CCN3Cc2ccc(F)cc2)n1	-111%
c1ccc(CCN2CCCC(Cn3ccnc3)C2)cc1 (stereo not drawn)	64.5%
O=C(NCCCN1CCOCC1)C(OC1CCCC1)c1ccccc1 (stereo not drawn)	53.1%
N#CCCN(C(=O)CN1CCCC1C1CCCCC1)c1ccccc1 (stereo not drawn)	52.2%
COCCN1C[C@@H]2[C@@H](OC)CCN(Cc3ccc(C)o3)[C@@H]2C1	3.04%
Cc1cc(=O)n(CC(=O)NC(C)C)c(Nc2ccc(F)c(C)c2)n1	-47.4%
CC(C)c1cccc(S(=O)(=O)NCCCN2CCC(O)CC2)c1	34.2%
CC(C)CNC(=O)C1(Cc2ccccc2-c2ccccc2)CCNC1 (stereo not drawn)	52%
CC(C)c1nc(CN2CCCCC2Cn2cncn2)cs1 (stereo not drawn)	-30.9%
Cc1ccc(CN2CC[C@H]3[C@H](CC(Cn4cccn4)N3C)C2)s1 (stereo partly drawn)	62.7%
CN1CCN(Cc2ccc(Cl)cc2)CC1C(=O)O (stereo not drawn)	-94.1%
